HT1080NT lethal: kills 2HG-producing HT-1080-NT fibrosarcoma cells | HT-1080-NT fibrosarcoma viability, CellTiter-Glo ATP luminescence, 48 h | Potency, µM (highest dose often 46.1 µM), most hits filed as cytotoxic | 1.6% of 360,000 active | AID 686970;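 further: NT is the 2HG producing partner of a matched IDH1 knockdown line; nearly all actives have a fitted effect of over 55% in size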
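Luminescent CellTiter-Glo readout after 48 hours of compound exposure at 37 degrees C defined viability of HT-1080-NT cells. Activity was normalized to DMSO wells and cell-free media wells; concentration-response curves were fitted and assigned curve classes.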
TDP1 cell noCPT: qHTS for Inhibitors of human tyrosyl-DNA phosphodiesterase 1 (TDP1): qHTS in cells in absence of CPT; DT40 Tdp1-/- hTDP1 cells, no CPT, ATP luminescence, 48 h; Potency, µM (highest dose often 46.2 µM), actives largely listed as inhibitors; 15% of 420,000 active; AID 686978, 2013; further: nearly all actives have a fitted effect of over 55% in size
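Chicken DT40 Tdp1-/- cells stably complemented with human TDP1 were seeded at 400 cells/well with DMSO in place of 20 nM camptothecin. After compound pinning, cells grew at least 48 hr at 37 °C; viability read by CellTiter-Glo luminescence.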
DT40 TDP1 CPT: DT40-hTDP1 cell growth loss with CPT; AID 686979; chicken DT40 Tdp1-/-;hTDP1 cells + 20 nM CPT, ATP luminescence, 48 h; 12% of 420,000 active; Potency, µM (titrated, usually from 46.2 µM), hits mostly inhibitors; further: nearly all actives have a fitted effect of over 55% in size
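Chicken DT40 Tdp1-/- cells complemented with human TDP1, 400 cells/well, exposed to compounds plus 20 nM camptothecin for at least 48 h at 37 C; viability read as ATP content by CellTiter-Glo luminescence.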
12-LOX inh: ALOX12 (human) lipoxygenase inhibition; P18054; purified 12hLO, xylenol orange hydroperoxide absorbance; Potency, µM (doses to about 108 µM), hits mostly inhibitors; 1.1% of 580,000 active; AID 1671190
Target sequence (P18054 whole entry, looked up): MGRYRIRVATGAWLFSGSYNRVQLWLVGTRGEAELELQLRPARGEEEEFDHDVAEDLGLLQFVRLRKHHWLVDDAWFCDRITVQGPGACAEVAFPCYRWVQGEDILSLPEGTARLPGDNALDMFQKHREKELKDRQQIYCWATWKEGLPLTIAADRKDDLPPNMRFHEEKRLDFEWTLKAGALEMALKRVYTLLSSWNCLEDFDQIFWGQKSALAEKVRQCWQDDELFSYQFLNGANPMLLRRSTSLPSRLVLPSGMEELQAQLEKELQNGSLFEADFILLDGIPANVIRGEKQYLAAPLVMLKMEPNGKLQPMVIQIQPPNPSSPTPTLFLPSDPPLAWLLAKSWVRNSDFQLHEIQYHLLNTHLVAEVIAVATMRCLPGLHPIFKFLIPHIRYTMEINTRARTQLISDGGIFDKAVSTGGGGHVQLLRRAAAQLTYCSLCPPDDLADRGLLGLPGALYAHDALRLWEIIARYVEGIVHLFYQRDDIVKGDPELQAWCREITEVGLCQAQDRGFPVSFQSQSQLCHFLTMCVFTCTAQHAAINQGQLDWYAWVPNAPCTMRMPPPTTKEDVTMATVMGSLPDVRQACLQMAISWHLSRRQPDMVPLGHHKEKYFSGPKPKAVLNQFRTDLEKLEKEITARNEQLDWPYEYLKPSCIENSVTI
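Hydroperoxide product was detected by ferrous iron/xylenol orange as the 573 to 405 nm absorbance ratio. Arachidonic acid at 40 uM (final) was turned over for 30 min at room temperature by 150 nM human 12hLO, pH 7.0 Hepes buffer, after 15 min compound preincubation.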
HT1080 IDH1KD tx: kills HT-1080 cells with IDH1 knockdown; 2% of 360,000 active; HT-1080 IDH1 knockdown viability, ATP luminescence, 48 h; Potency, µM (series often up to 46.1 µM), most hits filed as cytotoxic; AID 686971
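Viability of IDH1-knockdown HT-1080 fibrosarcoma cells was assessed by CellTiter-Glo after 48 h at 37 °C with titrated compound; concentration-effect curves were classified by fit quality and response size.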
IL1B secr inh: inhibitors of inflammasome signaling (IL-1 beta secretion). 4.7% of 360,000 active. THP-1 LPS/ATP IL-1B secretion, AlphaLISA, 16 h; stronger effect = lower value. AID 743279. activity change, % at 57.5 µM; in the data active means activity change below about -50%; inconclusive means mostly about -30% to -49%
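THP-1 cells pretreated 1 hr with compounds (up to 57.5 uM final), then stimulated with LPS (250 ng/mL final) plus ATP (1.25 mM final); secreted IL-1B measured by AlphaLISA after 16 hr, decreased signal indicating inhibition.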
Numbers stand for hits; - = inactive; ? = inconclusive; . = not tested or not shown; ! = a repeat was not active; [ ] = dose if it differs, or a comment. Shown is part of a subset that was picked to be rich in hits. Unless noted, the call rests on the fitted dose curve; in most records, active means well fitted curve in the direction sought with a large enough effect; inconclusive means small, poorly fitted or top-dose-only effect, or another doubt; inactive means no such curve, though single readings can be large; an effect the other way counts as inactive or inconclusive.

SMILES | HT1080NT lethal | TDP1 cell noCPT | DT40 TDP1 CPT | 12-LOX inh | HT1080 IDH1KD tx | IL1B secr inh
COc1ccc(CCNC(=O)CN2C(=O)c3ccccc3S2(=O)=O)cc1 | - | - | - | ? | - | -
COc1cc(-c2cnc3c(NC=O)cc(-c4ccccc4Cl)cn23)cc(OC)c1OC | ? | 1.03µM | 0.82µM | ? | ? | -
O=C(Cn1nc2ccccc2n1)N/N=C/c1cc([N+](=O)[O-])ccc1O | - | ? | ? | ? | ? | -
Brc1cccc(/C=N/Nc2ccc3ccccc3c2)c1 | . | . | . | 5.6µM | . | .
N#CCc1ccc(NS(=O)(=O)c2ccc(C3CCCCC3)cc2)cc1 | ? | 15µM | 23µM | - | ? | -
CC/C=C(/C)C(=O)NCCc1cccs1 | . | . | . | - | . | .
COc1ccc(CC(=O)Nc2cccc(-c3nnc(-c4ccc(C)cc4)o3)c2)cc1OC | ? | 5.17µM | 6.51µM | ? | ? | -99.4
COC(=O)c1nnn(CC(=O)Nc2ccc(C)cc2Cl)c1C(=O)OC | . | . | . | - | . | .
COc1ccccc1Nc1n[nH]c(=S)s1 | - | - | - | 14.1µM | - | -
COc1ccc(-c2csc(NC(=O)COC(=O)c3ccco3)n2)cc1 | - | ? | 23µM | - | - | -
C[C@]12CC[C@@H]3c4ccc(O)cc4CC[C@H]3[C@@H]1C[C@@H](O)[C@@H]2O | - | - | ? | - | - | -
Cn1c(NCc2ccccc2F)nc2cc(-c3cccc(Cl)c3)sc2c1=O | - | 21µM | 15µM | - | - | -
CC1=NNC(=O)/C1=C\c1cn(-c2ccccc2)nc1-c1ccc(F)cc1 | 10µM | 1.5µM | 3.7µM | . | 5.8µM | -100
CC(C)c1nc(CN(C)C(=O)c2cc(COc3ccccc3)[nH]n2)no1 | . | . | . | - | . | .
Cc1ccccc1NC(=O)C(C#N)=C1CCCCCCC1 | . | . | . | - | . | .
CC1CN(CCOCCSc2ccccc2)CC(C)O1 (stereo not drawn) | - | - | - | - | - | -
Cc1cc(C2N=C(N)Nc3nc4ccccc4n32)c(C)n1-c1ccccc1Cl (stereo not drawn) | ? | ? | 21µM | ? | ? | -56
COc1cc(NS(=O)(=O)c2ccc(C)cc2C)cc(OC)c1OC | - | 6.5µM | 6.5µM | - | - | -
COc1ccccc1C(=O)Nc1ccnn1C1CCN(c2cnccn2)CC1 | . | . | . | - | . | .
N/N=C(/C(=O)N1CCN(c2ccccn2)CC1)c1ccccc1I | . | . | . | - | . | .
COc1ccc(-c2nnc(SCc3ccccn3)n2C)cc1 | - | ? | 29µM | - | - | -
Cc1cccc(-c2nnn3c2nc(NCc2ccc4c(c2)OCO4)c2ccccc23)c1 | . | ? | 23µM | ? | . | .
O=C(NCC1CCCO1)c1ccccc1NS(=O)(=O)c1cc([N+](=O)[O-])ccc1Cl (stereo not drawn) | - | ? | 15µM | - | - | -
CC1CCCCN1CCCNC(=O)c1ccc2c(c1)sc1nc(-c3ccc(F)cc3)cn12 (stereo not drawn) | . | 3.3µM | 2.3µM | - | . | .
O=C(NCCN1CCCC1)c1ccc(Cn2c(=S)[nH]c3cc4c(cc3c2=O)OCO4)cc1 | - | 23.1µM | - | ? | - | -
SMILES | HT1080NT lethal | TDP1 cell noCPT | DT40 TDP1 CPT | 12-LOX inh | HT1080 IDH1KD tx | IL1B secr inh
Cc1cc(S(=O)(=O)NCc2ccccc2)ccc1OCC(=O)NCc1ccccn1 | - | - | - | - | - | -
COc1ccc(NC(=O)C2CCC2)c2cccnc12 | . | . | . | - | . | .
CC(=O)c1cccc(OCc2cc(C(=O)N3CCSCC3)no2)c1 | - | - | - | - | - | -
COc1cccc(-c2cc3c(=O)n(CCNC(=O)c4ccc(F)cc4)ccn3n2)c1 | . | . | . | - | . | .
Cc1ccc2c(c1)C1(C)C(C(C)(C)N2C=O)C1(Cl)Cl (stereo not drawn) | - | 10µM | - | - | - | -
COc1ccccc1CN[C@H]1Cc2ccc(cc2)Nc2cc(ccc2OC)C[C@H](C(=O)NCc2ccccc2)N(C)C1=O | . | . | . | - | . | .
O=C(c1cccc(C(F)(F)F)c1)N1CCc2c([nH]c3ccccc23)C1C(F)(F)F (stereo not drawn) | ? | ? | ? | ? | ? | -83
COc1cccc(C(=O)N2CC(c3nnc(-c4ccc(C)cc4)o3)C3(CCOCC3)C2)c1C (stereo not drawn) | . | . | . | - | . | .
COc1cccc(C2CC(c3ccc(Br)cc3)=NN2C(=O)c2ccncc2)c1OC (stereo not drawn) | 18µM | ? | ? | - | 18µM | -50
O=C(Nc1nc(-c2ccc(F)c(F)c2)cs1)C1=COCCO1 | - | ? | ? | ? | - | -
CC(C)(C)c1cc(CC2(NCc3ccc(Cl)cc3)COC2)no1 | . | . | . | - | . | .
O=Cc1ccnc(-c2ccc(OC(=O)c3ccco3)cc2)n1 | - | 5.8µM | 5.17µM | - | - | -86.4
Cn1cnc2c1c(=O)n(CCCSc1nnc(-c3ccccc3)o1)c(=O)n2C | . | . | . | - | . | .
CCN(CC)C(=O)c1ccc(Nc2nnc(-c3ccc(C)c(S(=O)(=O)NC)c3)c3ccccc23)cc1 | . | 21µM | 26µM | - | . | .
O=C(CCn1cnc2ccccc21)N/N=C/c1ccc(O)cc1 | - | - | - | - | - | -
O=S(=O)(c1cccc(C(F)(F)F)c1)N1CCC(Oc2ccc(-n3cnnn3)cc2)CC1 | . | 4.61µM | 5.8µM | - | . | .
CC1CCN(C(=O)CCSc2nc(-c3ccc4c(c3)OCO4)cc(C(F)(F)F)n2)CC1 | . | . | . | - | . | .
CCOC1OC(COC(C)=O)C(OC(C)=O)C(OC(C)=O)C1NC(C)=O (stereo not drawn) | . | . | . | - | . | .
CC[C@H]1OC(=O)[C@H](C)C(=O)[C@H](C)[C@@H](O[C@@H]2O[C@H](C)C[C@H](N(C)C)[C@H]2O)[C@](C)(OC)C[C@@H](C)C(=O)[C@H](C)[C@H]2N(CCCCn3cnc(-c4cccnc4)c3)C(=O)O[C@]12C | . | 2.11µM | 2.37µM! | . | . | .
CCCn1c(Cn2ccnc2C)nc2cc(NC(=O)c3ccccc3OC)ccc21 | . | . | . | - | . | .
COc1ccc2c(C)c(C(=O)N3CCCOC(Cn4cccn4)C3)oc2c1 (stereo not drawn) | . | . | . | - | . | .
COc1cc(-c2cc(N)n(S(=O)(=O)c3ccc(F)cc3)n2)cc(OC)c1OC | - | 18µM | 16µM | - | - | -
Cc1nc(-n2nc(C)c(Cl)c2C)sc1C(=O)N1CCC(C)CC1 | . | . | . | - | . | .
CCCOc1ccc2c(-c3ccccc3)cc(=O)oc2c1 | . | . | . | - | . | .
COc1ccc(N/C=C/C(=O)c2sc(-c3ccccc3)nc2C)cc1 | ? | 20.6µM | 16.4µM | - | ? | -
Cc1cc(C)c2cc(CN(CCO)C(=O)NC3CCCCC3)c(=O)[nH]c2c1 | - | - | - | - | - | -52
Cc1ccc(C(=O)c2c3ccc([N+](=O)[O-])cc3[n+]([O-])n2CCC(N)=O)cc1 | - | 14.6µM | 5.8µM | ? | - | -
CCOC(=O)C1CCN(S(=O)(=O)c2cc(Br)cc3c2N(C(=O)C2CC2)CC3)CC1 | - | - | ? | - | - | -
COc1ccc(C(=O)N2c3nc(-c4ccco4)nn3C3(CCCCC3)[C@@H]3CCCC[C@@H]32)cc1OC | . | ? | 16µM | - | . | .
